Source: PubChem BioAssay (NCI)
The panel holds about 83,000 compounds, 20% with a hit somewhere; the sample as a whole holds those more often.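 Cells were grown in 96-well plates and exposed to the test compound at a single concentration for 48 hours; results are reported as percent growth, with values below 10 considered active.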 Unmarked numbers belong to inactive results. Active and inactive are the calls of the source.

What was measured:
Test in all cases: NCI-60 one-dose screen, 48 h (100 = growth as untreated, 0 = no growth, -100 = all killed)
Conditions in all cases: 10 µM unless noted
[1] = test system: NCI-H23 lung
[2] = test system: NCI-H226 lung
[3] = test system: NCI-H322M lung
[4] = test system: HOP-62 NSCLC
[5] = test system: NCI-H460 lung
[6] = test system: HOP-92 NSCLC
[7] = test system: NCI-H522 lung
[8] = test system: A549/ATCC NSCLC
[9] = test system: 786-0 renal
[10] = test system: COLO 205 colon
[11] = test system: DU-145 prostate
[12] = test system: K-562 leukemia
[13] = test system: MALME-3M melanoma
[14] = test system: MDA-MB-231 breast
[15] = test system: RXF 393 renal
[16] = test system: SF-268 CNS
[17] = test system: SF-539 CNS
[18] = test system: UACC-257 melanoma
[19] = test system: M14 melanoma

SMILES	growth [1]	growth [2]	growth [3]	growth [4]	growth [5]	growth [6]	growth [7]	growth [8]	growth [9]	growth [10]	growth [11]	growth [12]	growth [13]	growth [14]	growth [15]	growth [16]	growth [17]	growth [18]	growth [19]
CC(=O)O[C@H]1[C@H](CC#CC#CC[C@@H]2C[C@]3(C)[C@H]4CC=C5[C@H]6[C@@H](C)[C@H](C)CC[C@]6(C(=O)NCCCCCCCCN)CC[C@@]5(C)[C@]4(C)CC[C@H]3C(C)(C)[C@H]2OC(C)=O)C[C@]2(C)[C@H]3CC=C4[C@H]5[C@@H](C)[C@H](C)CC[C@]5(C(=O)NCCCCCCCCN)CC[C@@]4(C)[C@]3(C)CC[C@H]2C1(C)C	99.1%	-83.5% (active)	106%	96.7%	103%	92.3%	106%	102%	103%	114%	110%	108%	105%	103%	94.6%	102%	94.1%	106%	102%
CN1CCN(Cc2ccc(NC(=O)c3cncc(C#Cc4ncc5cnccn45)c3)cc2C(F)(F)F)CC1	34.3%	-7.4% (active)	60.4%	33.7%	52.6%	11.2%	58.3%	74.2%	71.5%	17%	46.8%	8.73% (active)	14.7%	25.6%	51.1%	56.4%	37.8%	55.3%	9.27% (active)
Cn1nc(C(F)(F)F)cc1-c1c[nH]c(OCc2ccc(Cl)cc2)c(-c2ccc(Cl)c(C(F)(F)F)c2)c1=O	3.29% (active)	-17.3% (active)	8.32% (active)	-25% (active)	2.53% (active)	-22.6% (active)	-1.66% (active)	13.4%	3.83% (active)	-31% (active)	15.7%	8.64% (active)	-24.2% (active)	-29% (active)	-21.9% (active)	8.48% (active)	-11.4% (active)	4.21% (active)	1.49% (active)
O=C(NNC(=S)Nc1ccccc1)c1ccc(Nc2ncnc3c2cnn3-c2cccc(Br)c2)cc1	99.8%	94.3%	95.5%	88%	112%	93.5%	88.6%	112%	105%	103%	107%	112%	101%	110%	99.6%	95.4%	98.5%	114%	100%
O=[N+]([O-])c1cccc(N=C(Nc2cccc([N+](=O)[O-])c2)c2ccccc2)c1	86.4%	91.6%	81.2%	89.9%	102%	47.4%	59.5%	79.9%	83.6%	109%	98.2%	45%	79.7%	83.9%	82%	96.6%	87.1%	92.4%	85.7%
CCOC(=O)c1ccc(NC(=O)NC2=NCCS2)cc1	18.4%	13.5%	77.7%	35.7%	19.5%	73.6%	20.8%	22.5%	33.8%	103%	0.751% (active)	58.6%	8.27% (active)	51.8%	-15.3% (active)	40.4%	1.9% (active)	80.5%	34.9%
CC1C2CCC(C2)C1COCCOCCO (centres undefined)	107%	104%	109%	108%	112%	105%	96%	92%	104%	121%	114%	109%	107%	113%	116%	112%	96.7%	87.8%	112%
C#CC[C@@H]1C[C@]2(C)[C@H]3CC=C4[C@H]5[C@@H](C)[C@H](C)CC[C@]5(C(=O)NCCCCN)CC[C@@]4(C)[C@]3(C)CC[C@H]2C(C)(C)[C@H]1OC(C)=O	94.8%	87.1%	92.4%	89.2%	1.45% (active)	44.1%	81.7%	72.6%	79.9%	6.68% (active)	58.6%	-26.6% (active)	98.9%	39.5%	56.4%	69.8%	84.7%	115%	66.6%
Cc1cc(C)cc(CCCCCCCCCCCCCCCCCC(=O)O)c1	104%	111%	110%	107%	113%	116%	92%	96.6%	99.5%	113%	108%	115%	108%	120%	107%	103%	106%	106%	98%
CC1=C(C(=O)Nc2ccc(F)cc2)C(c2ccccc2)C2=C(CC(C)(C)CC2=O)N1 (centres undefined)	72.2%	84.9%	95.9%	96.1%	73%	-3.3% (active)	53.4%	76.7%	84.6%	99.2%	95.2%	56%	89.8%	70%	96.4%	82.6%	79.5%	83.6%	82.6%
CCCCNCC(O)c1cc(-c2ccc(C(F)(F)F)cc2)nc(-c2ccc(C(F)(F)F)cc2)c1 (centres undefined)	-63.9% (active)	-76.2% (active)	-74.3% (active)	-90.5% (active)	-76.7% (active)	-86% (active)	-79% (active)	-83.5% (active)	-78.7% (active)	-87.2% (active)	6.08% (active)	-59.5% (active)	-41.6% (active)	-71.9% (active)	-94.4% (active)	-86% (active)	-74.9% (active)	-70.3% (active)	-79.7% (active)
O=c1[nH]c2ccccc2n2cc3cccnc3c12	77.5%	64.2%	116%	68.7%	37.3%	83.6%	57.6%	83.5%	71.1%	70%	87.5%	47.2%	116%	65.7%	80.8%	79.3%	75.5%	97.1%	84.1%
O=C(c1ccc(C(F)(F)F)c(Cl)c1)N(Cc1ccc(Cl)cc1)c1ccc(-c2cc(C(F)(F)F)[nH]n2)c(O)c1	6.5% (active)	-5.3% (active)	14.4%	-4.7% (active)	6.77% (active)	-15.6% (active)	-1.27% (active)	12.8%	3.06% (active)	-73.8% (active)	12.8%	7.36% (active)	1.34% (active)	-35.7% (active)	-9.88% (active)	7.06% (active)	2.09% (active)	10.3%	10.9%
C#CCNC(=S)N/N=C(\C)c1ccccn1	20.1%	5% (active)	-4.06% (active)	26.5%	4% (active)	52.4%	43.9%	23.9%	4.03% (active)	19.6%	15.4%	15.2%	12.1%	39.5%	6.73% (active)	14.7%	1.69% (active)	16.4%	-21.7% (active)
O=C(NCC(c1ccsc1)N1CCCCCC1)c1ccc(C(F)(F)F)cc1 (centres undefined)	93%	91.9%	99.9%	113%	100%	99%	92.8%	96.5%	96.9%	102%	105%	83.7%	98.5%	85.1%	85.7%	98.3%	108%	108%	93%
COc1ccc(-n2nc(C(=O)NCC(=O)Nc3nc4cc(OC)ccc4s3)c3ccccc3c2=O)cc1	19.5%	-11.1% (active)	31.4%	-78.7% (active)	1.04% (active)	-34.9% (active)	-9.83% (active)	0.477% (active)	20.4%	32.7%	-28.9% (active)	73.9%	-13.8% (active)	-13.6% (active)	-38.1% (active)	-13.6% (active)	-93% (active)	-4.82% (active)	44.3%
